The whole screen tested about 290,000 compounds, of which about 2,600 (0.9%) were called active. The entries come from a sample that favours actives as a whole. Unmarked numbers belong to inactive results.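 How the source made its calls: active means inhibition above the mean of all tested compounds plus 3 SD, cutoff set per screening run (cut at about 7.5% in these data); inactive means the rest.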

The experiment deals with VIM-2 metallo-beta-lactamase (Pseudomonas aeruginosa). Kind of experiment: inhibition of VIM-2 nitrocefin hydrolysis – biochemical, epi-absorbance readout, Pseudomonas aeruginosa enzyme, primary screen (AID 1527).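 Further: red hydrolysis product quenches plate fluorescence so inhibitors raise well fluorescence; 0% = enzyme with DMSO and 100% = DMSO without enzyme.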 Particulars: purified VIM-2, nitrocefin hydrolysis, epi-absorbance fluorescence; at 5.6 µM; active compounds read high.
Usually inhibition stands for the relative decrease from the control value, in per cent. For `COC(=O)Cc1cc(=O)oc2c(C)c(O)ccc12`, the inhibition was -5.11%.
Regarding `O=c1[nH]c2c(c(=O)n1Cc1ccccc1)CCC2`, the inhibition is -3.01%.
As for `CC(Oc1cc2oc(=O)c3c(c2cc1Cl)CCCC3)C(=O)NCc1ccncc1` (centres undefined), the inhibition was 7.79% (active).
`COc1nc(N=C(N)N)nc2c(C)cccc12`: the inhibition was 14.3% (active).
Regarding `CCSc1nc2sc3c(c2c(=O)[nH]1)CC(C)(C)OC3`, the inhibition is 0.86%.
As for `O=C1N=C(N2CCCC2)S/C1=C\c1cccc(Br)c1`, the inhibition is -0.86%.
As to `Cn1c(=O)cc(OCCCC(=O)N2CCN(Cc3ccc4c(c3)OCO4)CC2)c2ccccc21`, the inhibition is 9.27% (active).
As for `CC(=O)c1cccc(NC(=O)C2CCCN(S(=O)(=O)c3cccc4nonc34)C2)c1` (centres undefined), the inhibition was -0.2%.
Take `CCn1cc(S(=O)(=O)c2cccc(C)c2)c(=O)c2cc(F)c(N3CCN(C)CC3)cc21`: the inhibition is 12.1% (active).
Regarding `CCc1nc(Nc2ccc3nccnc3c2)c2oc3ccccc3c2n1`, the inhibition was 6.61%.
In the case of `COc1cc(/C=N/NC(=O)Cc2ccccc2)cc(OC)c1OC`, the inhibition was -1.77%.
With `O=C(Nc1ccc2c(c1)OCCO2)c1cnccn1`, the inhibition is -1.18%.
The value for `Cc1cc(N2CCN(c3ccccc3)CC2)nc(N2CCOCC2)n1` was -1.05%; that for `CCCn1c(SCC(N)=O)nnc1C(C)C` was -1.77%; that for `Clc1cc(-c2ccc(/C=N/n3cnnc3)o2)ccc1Br` was 14.1% (active).
For the compound `CN(C(=O)c1cc2c(=O)n3ccccc3nc2s1)C1CCCCC1`, the inhibition is 3.44%.
As to `COC(=O)c1ccc(NC(=O)c2cc3c(CO)cnc(C)c3oc2=Nc2cccc(C(N)=O)c2)cc1`, the inhibition was -0.03%.
As to `N#Cc1ccc(S(=O)(=O)NCC(=O)OCC(=O)NCCc2ccccc2)cc1`, the inhibition is -2%.
On to `CN(C)Cc1c(O)ccc2c(=O)c(-c3ccccc3Cl)coc12`, for which the inhibition was -1.33%.
As to `O=C(COc1ccc2c3c(c(=O)oc2c1)CCC3)NC1CCCCC1`, the inhibition is -1.01%.
The same measure for `CCOc1cc(/C=C2\SC(N3CCCCC3)=NC2=O)ccc1O`: 14.9% (active); for `Cc1nn(C)c(Oc2ccccc2)c1CCNS(=O)(=O)c1ccc(F)cc1`: -2.13%; for `O=C(/C=C/c1cccc(C(F)(F)F)c1)N1CCN(c2ccccn2)CC1`: -1.71%.
For `Cc1cc(C)n2nc(C(=O)NC(C)(C)C)nc2n1`, the inhibition was -3.78%.
`COc1ccc2nc(/N=C(\N)NC(=O)Nc3ccccc3)nc(C)c2c1`: the inhibition is -0.81%.
On to `Cc1cc(=O)oc2c1ccc1ccccc12`, for which the inhibition is 10.6% (active).
For the compound `COc1cc(CN2CCCC(C(=O)c3ccc(SC)cc3)C2)cc(Cl)c1O` (centres undefined), the inhibition is -0.31%.
Regarding `COc1ccc(C(=O)NCCNc2ccc([N+](=O)[O-])cn2)cc1`, the inhibition was 0.89%.
Turning to `Cn1c(C(=O)NCCCN2CCN(c3cccc(Cl)c3)CC2)cc2c(=O)n(C)c3ccccc3c21`, the inhibition was -1.03%.
The same measure for `CCN1CCN(CCNC(=O)c2ccc(/C=C3/Sc4ccccc4N(Cc4cccc(C)c4)C3=O)cc2)CC1`: -2.77%; for `CC(C)c1ccc2oc(=O)cc(CN3CCN(Cc4ccccc4)CC3)c2c1`: -0.17%.
Consider `COc1cc(-c2nn3c(-c4cccc(C)c4)nnc3s2)cc(OC)c1OC`, for which the inhibition was 14.8% (active).
For the compound `CC(C)c1ccc(OCC(O)CN2CCN(c3ccccn3)CC2)cc1` (centres undefined), the inhibition was -3.55%.
As for `Cc1cc(C)c2nc(-c3ccco3)cc(C(=O)O)c2c1`, the inhibition is -2.98%.
In the case of `COc1ccc(C(=O)N/N=c2\oc3ccccc3cc2C(N)=O)cc1`, the inhibition was -2.23%.
With `COC(=O)N/N=C/c1ccc(-c2ccc(Cl)c(Cl)c2)o1`, the inhibition is -1.8%.
In the case of `COc1ccc(S(=O)(=O)N(CC(=O)NCc2ccco2)c2ccc(F)cc2)cc1`, the inhibition is -4.2%.
For `Cc1cc(C)cc(N(CC(=O)NC2CCCC2)C(=O)CCC(=O)Nc2cc(C)on2)c1`, the inhibition was -2.81%.
The same measure for `Cc1cccc(C)c1NC(=O)CS(=O)CC(=O)N1CCN(c2ccccc2)CC1` (centres undefined): -3.23%.

For the origin of these results see PubChem BioAssay AID1527 (The Scripps Research Institute Molecular Screening Center, 2009).
